Tau FP inhib: tau fibrillization inhibition (FP); P10636; K18 P301L tau heparin fibrillization, Alexa594 FP, 6 h; Potency, µM (series often up to 57.7 µM), for the others: at the top dose activity, negative = inhibition, usual class: inhibitors; 280,000 tested, 0.39% active; AID 1468; note: % is set by controls: 0 for no effect and ±100 for the full control effect; nearly all actives have a fitted effect of over 55% in size
Target sequence (P10636 561-689 P618L limits assumed): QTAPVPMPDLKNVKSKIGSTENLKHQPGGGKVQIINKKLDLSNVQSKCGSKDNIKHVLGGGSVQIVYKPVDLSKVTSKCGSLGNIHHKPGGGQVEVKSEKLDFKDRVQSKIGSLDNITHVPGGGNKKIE
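Heparin (20 uM) drove fibril formation of recombinant tau K18 P301L, 15 uM unlabeled with 0.24 uM Alexa 594 label, for 6 hr at 37 C in 100 mM sodium acetate pH 7. Fluorescence polarization (555/632 nm) read 1 hr after 30 uM ThT.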
Tau fluor counter: counter-screen for tau fibril formation inhibitors; tau K18 P301L Alexa594 fluorescence, heparin fibrillization; Potency, µM (highest dose often 57.7 µM), for the others: top-dose activity change, negative = decrease; 280,000 tested, 0.93% active; AID 1463; note: % is set by controls: 0 for no effect and ±100 for the full control effect; nearly all actives have a fitted effect of over 55% in size
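Human K18 P301L tau (15 uM unlabeled plus 0.24 uM Alexa 594-labeled, final) in 100 mM sodium acetate pH 7 was mixed with compound and 20 uM heparin and incubated 6 hr at 37 C.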
HTT aggregate: inhibitors of mutant huntingtin aggregate formation in PC12 cells; 220,000 tested, 1.1% active; PC12 HttQ103-GFP aggregates, Acumen cytometry, 40 h; Potency, µM (top dose mostly 46.1 µM), for inactives: at the top dose activity change, negative = inhibition, actives largely listed as inhibitors; note: % is set by controls: 0 for no effect and ±100 for the full control effect; nearly all actives have a fitted effect of over 60% in size
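Read-out: GFP aggregate count by laser scanning cytometer (488 nm excitation, 500-530 nm emission, 1–25 µm objects >6 SD above background). Cells: PC12, inducible HTTex1-Q103-GFP, 100 nM tebufenozide; compounds titrated.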
Tau ThT inhib: tau fibrillization inhibition (ThT binding) | P10636 | recombinant tau K18 P301L (four-repeat tau fragment), heparin-induced fibrillization, ThT fluorescence | Potency, µM (series often up to 57.4 µM), without a hit: top-dose activity, negative = inhibition, actives largely listed as inhibitors | 270,000 tested, 2.1% active | AID 1460; note: % is set by controls: 0 for no effect and ±100 for the full control effect; nearly all actives have a fitted effect of over 55% in size
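Tau K18 P301L fragment (15 uM unlabeled plus 0.24 uM Alexa 594-labeled) in 100 mM sodium acetate pH 7 with compound, fibrillization induced by 20 uM heparin for 6 hr at 37 C. Thioflavin T (30 uM) added, fluorescence read after 1 hr (ex 450, em 510 nm).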
HTT ATP protect: protects HTT-Q103 PC12 cells, measured by ATP; PC12 HTT-Q103 induced, cytoprotection, ATP luminescence, 40 h; Potency, µM (titrated, usually from 56.4 µM), for inactives: cytoprotection (ATP increase), most hits filed as activators; 230,000 tested, 0.14% active; AID 1471; note: % of control where 0% means no effect; nearly all actives have a fitted effect of over 45% in size
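Readout: ATPlite luminescence (ATP level). Model: stable PC12, inducible Htt exon1 Q103-GFP. Inducer: tebufenozide, 100 nM final. Compounds: dose series. No G418 in medium.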
Active calls of the source: *; ? = inconclusive; nt = no result given; [ ] = another dose, or the depositor's remark. In the library only some 3.7% were active in any assay of this set; here they are far more common. Calls come from the whole dose curve; as a rule, active = well fitted curve in the direction sought with a large enough effect; inconclusive = small, poorly fitted or top-dose-only effect, or another doubt; inactive = no such curve, though single readings can be large; an effect the other way counts as inactive or inconclusive. Potency is the fitted concentration of half-maximal effect.

SMILES	Tau FP inhib	Tau fluor counter	HTT aggregate	Tau ThT inhib	HTT ATP protect
COc1ccc(NC(=O)c2c(NC(=O)C(F)(F)F)sc3c2CCCCC3)cc1	-1%	?	nt	16µM*	nt
CC1(C)CC[C@]2(C(=O)O)CC[C@]3(C)C(=CC[C@@H]4[C@@]5(C)CC[C@H](O)C(C)(C)[C@@H]5CC[C@@]43C)[C@@H]2C1	nt	nt	nt	nt	2%
CCCCN(C)C(=O)c1ccc2c(c1)N(Cc1cccc(F)c1)C(=O)c1ccccc1S2	-3%	-8%	nt	-10%	nt
O=C(NCCC1=CCCCC1)c1ccc2c(=O)n3nc(Nc4ccccc4)sc3nc2c1	?	-18%	nt	?	nt
Oc1ccc([C@@H]2CNCc3sccc32)cc1O	nt	nt	nt	nt	27%[1.9 µM]
CCOC(=O)CSc1nsc(SCC(=O)OCC)c1C#N	8%	-8%	-3%	?	-9%[10 µM]
CCC(=O)N1CCN(c2ccc(NC(=O)c3ccc([N+](=O)[O-])o3)cc2)CC1	5%	-22%	-5%[9.22 µM]	3.2µM*	9%[10 µM]
COc1ccc(N=Cc2nc(-c3ccco3)oc2O)cc1	7%	?	30%	16µM*	?
O=C(c1cccc(F)c1)N1CCC(c2c[nH]c3ccccc23)(c2c[nH]c3ccccc23)CC1	-8%	-24%	nt	9%	nt
Cn1ncc2c(Nc3ccc(Br)cc3)nc(Nc3ccc(Br)cc3)nc21	10µM*	?	-6%[9.22 µM]	?	6%[10 µM]
C=C1c2cccc(O)c2C(O)=C2C(=O)[C@@]3(O)C(O)=C(C(N)=O)C(=O)[C@@H](N(C)C)[C@@H]3[C@@H](O)[C@H]12	nt	nt	14%[20.6 µM]	nt	5%[40.3 µM]
Fc1ccc(Nc2nc(SCc3cccc(F)c3)nc3ccccc23)cc1	14µM*	?	nt	29%	nt
O=C(CCCN1C(=O)/C(=C\c2ccccc2)SC1=S)Nc1ccc(O)cc1	14%	14µM*[quencher]	16%[9.22 µM]	?	-8%[10 µM]
COc1ccc2nc(SCC(C)=O)c(C#N)cc2c1	10%	-28%	1%	4.5µM*	-15%[10 µM]
O=C(O)/C(Cc1cn[nH]n1)=N\O	nt	nt	nt	nt	-3%[10 µM]
CC(=NC1CCCCC1)c1ccccc1O	nt	nt	nt	nt	-9%[10 µM]
COc1ccc(N=Cc2sc3ccccc3c2Cl)cc1	0%	-16%	-3%	?	-10%
CCC(Cc1c(I)cc(I)c(O)c1I)C(=O)O (stereo unspecified)	nt	nt	1%	nt	?
COc1ccc(CNC(=O)c2sc3nc4n(c(=O)c3c2C)CCCCC4)cc1	4%	-14%	nt	-15%	nt
NCCSCCc1ccccc1	nt	nt	nt	nt	-12%[10 µM]
CN(C)c1ccc(N/C=C/C(=O)C(C)(C)C)cc1	?	?	32%	16µM*	-26%
CN1CCN(c2ncc3nc(-c4cc(F)cc(F)c4)c(=O)n(CCC#N)c3n2)CC1	nt	nt	nt	nt	-3%
CC(C)=CCC1C(=O)N(c2ccccc2)N(c2ccccc2)C1=O	nt	nt	20%	nt	73%
Nc1ccc2oc(Cc3ccc(Cl)cc3)nc2c1	?	?	nt	22µM*	nt
COc1ccc2cc3c(N)nn(C(=O)c4cccc(F)c4)c3nc2c1	-2%	-16%	1µM*	nt	-22%[10 µM]
SMILES	Tau FP inhib	Tau fluor counter	HTT aggregate	Tau ThT inhib	HTT ATP protect
S=c1[nH]nc(-c2ccco2)n1-c1ccccc1Cl	2%	-9%	20%[9.22 µM]	-8%	?
Cc1ccccc1-c1ccc2ncnc(-n3ccnc3)c2c1	nt	nt	nt	nt	1µM*
CC1CCN(C(C(=O)Nc2ccc(C(C)C)cc2)c2ccc3c(c2)OCO3)CC1 (stereo unspecified)	-9%	-12%	20µM*	-4%	0%
CCN1/C(=C/c2ccc3cc(C)ccc3[n+]2CC)Sc2cc(C)c(C)cc21	?	?	nt	7.1µM*	-64%[10 µM]
O=C(c1ccc(C23CC4CC(CC(C4)C2)C3)o1)N1CCOCC1	-2%	-9%	5.6µM*	-14%	-26%
O=C(Cc1csc2ccccc12)NCc1cccc(Br)c1	?	-22%	nt	-8%	nt
